Most compounds without a hit are left out; they make up all but 6.5% or so of the library.
Marburg entry inh: blocks Marburg virus binding to or entry into cells. Marburg virus pseudotyped entry inhibition, cell reporter. Potency, µM (top dose mostly 37.8 µM), for the others: at the highest dose activity change, negative = inhibition, actives largely listed as inhibitors. actives 1.8% (n = 300,000); calls by dose curve; tested in HEK293 cells; further: potency means the concentration at half of the fitted maximal effect
Vaccinia mCherry: vaccinia inhibition (mCherry reporter). Vaccinia virus mCherry reporter infection, fluorescence. Potency, µM (series often up to 36.5 µM), without a hit: at the top dose activity change, negative = inhibition, hits mostly inhibitors. actives 0.63% (n = 310,000). AID 720579; calls by dose curve; tested in A549 cells; further: potency means the concentration at half of the fitted maximal effect; nearly all actives have a fitted effect of over 35% in size
FMDV inh: foot and mouth disease virus antiviral activity; Potency, µM (series often up to 57.9 µM), without a hit: at the top dose activity change, negative = inhibition, usual class: inhibitors; FMDV antiviral cell-based qHTS; actives 1.2% (n = 410,000); calls by dose curve; tested in HEK293T cells; further: read-out not given here; potency means the concentration at half of the fitted maximal effect; nearly all actives have a fitted effect of over 45% in size
Vaccinia Venus: inhibitors of vaccinia virus (Venus reporter). actives 0.46% (n = 330,000). Vaccinia virus Venus reporter expression, fluorescence. Potency, µM (series often up to 36.5 µM), inactives show top-dose activity change, negative = inhibition, most hits filed as inhibitors; calls by dose curve; tested in A549 cells; further: potency means the concentration at half of the fitted maximal effect; nearly all actives have a fitted effect of over 30% in size
HCMV antiviral: inhibitors of human cytomegalovirus. HFF cells, HCMV-luciferase reporter, 72 h; active compounds read low. activity change, negative = inhibition, % at 57.5 µM. actives 4.5% (n = 410,000). AID 1259415; in the data active means activity change below about -60%; inconclusive means no clear call, values can overlap the other calls; inactive means above about -39%
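Screen run at 2 compound doses on HFFs infected with reporter HCMV, MOI 1 PFU/cell. Luciferase activity from cell lysates at 72 h post infection gave inhibition relative to buffer-only and Salinomycin wells.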
LASV entry inh: Lassa virus entry inhibition; Lassa virus pseudotype entry inhibition, cell reporter; Potency, µM (titrated, usually from 37.9 µM), inactives show at the top dose activity change, negative = inhibition, most hits filed as inhibitors; actives 1.2% (n = 300,000); AID 540256; calls by dose curve; tested in HEK293 cells; further: potency means the concentration at half of the fitted maximal effect; nearly all actives have a fitted effect of over 50% in size
* marks the source's active call; other numbers are inactive results; i = inactive; ? = inconclusive; · = no result shown; ! = repeats disagree; [ ] = dose if it differs, or a comment. On the % scale 0 is the no-effect control and ±100 the full control effect.

SMILES	Marburg entry inh	Vaccinia mCherry	FMDV inh	Vaccinia Venus	HCMV antiviral	LASV entry inh
CCC1CCc2c(sc3nc(SCC(=O)NCc4ccco4)n(-c4ccccc4)c(=O)c23)C1 (stereo not given)	?	·	-6%	11%	-75*	-22%
Oc1ccc(-c2nc3c4c(ncn3n2)-c2ccccc2CC42CCCC2)cc1	1%	-14%	25µM*	-6%	-65*	9%
COc1ccc(-c2n[nH]c(C)c2-c2cnn(-c3ccccc3)c2)c(O)c1	?	·	-16%	·	61	-16%
COC(=O)Nc1nc2ccc(Oc3ccc(NC(=O)Nc4ccccc4)cc3)cc2[nH]1	·	·	·	·	·	3.1µM*
CCN1CCCC1CNC(=O)c1cnn(-c2nccc(-c3cccs3)n2)c1C(C)C (stereo not given)	·	-21%	3%	-10%	·	·
CC(C)COc1ccc(C(=O)Nc2onc3c2CCCC3)cc1	?	-9%	-11%	-1%	20	?
Cc1ccc(S(=O)(=O)CCC(=O)c2cccc([N+](=O)[O-])c2)cc1	?	-5%	25µM*	-22%	-12	?
CCc1cc(C(=O)NCC2Cc3cc(C)cc(-c4cc(C(C)=O)ccc4F)c3O2)n(C)n1 (stereo not given)	·	-26%	-24%	-23%	·	·
COc1ccc(CCn2c(O)c(C=Nc3ccc(F)cc3)c(=O)[nH]c2=O)cc1OC	·	·	32µM*	·	-12	·
Cc1nn(-c2ccccc2)c(Cl)c1CN(C(=O)CCl)c1cccc2ccccc12	?	-26%	28µM*	?	-99*	?
NC(=O)c1c(NC(=O)c2nc(SCc3ccccc3F)ncc2Cl)sc2c1CCCC2	23%[46.1 µM]	-1%	-23%	11%	9	4%[46.1 µM]
Cc1ccc(-n2nnnc2SCC(=O)c2cc(C)n(-c3cc(C)on3)c2C)c(C)c1	-13%	?	·	-15%	-37	1.5µM*
CCOC(=O)c1cc2c(C)n(-c3ccc(C)cc3)c(C)c2ccc1=O	26µM*	·	-37%	·	-96*	?
COc1ccc(/C=N/NC(=O)c2ccc(Br)cc2)cc1Cn1cc(Cl)cn1	?	-13%	-16%	0%	-9	-7%
C=C1C(=O)OC2CC1C(O)CC(C)=CCCC(C)=CC(O)CC2C (stereo not given)	4µM*	?	7.9µM*	11µM*	-34	?
CCNc1ncc2nc(-c3cc(F)cc(F)c3)c(=O)n(C)c2n1	·	·	7%	·	·	·
CCCc1cnc2c(c1SCC(=O)Nc1ccc([N+](=O)[O-])cc1)c(=O)n(C)c(=O)n2C	·	-11%	16µM*	?	2	?
Cc1cccc(NC(=O)COC(=O)CCCC2=NS(=O)(=O)c3ccccc3N2)c1	0%[46.1 µM]	-4%	3%	-8%	-104*!	?
Cc1nn(-c2ccccc2)c(Cl)c1C1C(C#N)=C(N)Oc2c1c(C)nn2-c1ccccc1 (stereo not given)	-12%[46.1 µM]	·	?	-20%	·	7%
Nc1ncnc2c1[nH]c(=O)n2C1CC(O)C(CO)O1 (stereo not given)	·	6%	-9%	0%	·	·
O=C1c2ccccc2NC(c2ccc(-c3ccc(F)cc3)o2)N1O (stereo not given)	·	·	7%	·	-23	·
CCOC(=O)CNC(=O)CSc1ncnc2c1nnn2-c1ccc(F)cc1	0%	·	-17%	-11%	-68*	9%
Cn1c(/C=N/NC(=O)c2ccccc2Br)nc2ccccc21	14%	-26%	·	-6%	-14	?
CCS(=O)(=O)NCCCCc1ccccc1	-21%[46.1 µM]	-11%	2%	-5%	12	16%
Cc1ccc(C)c(CN2C(=O)c3ccccc3S(=O)(=O)c3ccc(C(=O)NCCC4=CCCCC4)cc32)c1	?	-6%	-7%	-10%	-31	-22%[46.1 µM]
CC(CC(=O)N1CCN(c2cccc(Cl)c2)CC1)S(=O)(=O)c1ccc2c(c1)NC(=O)CO2 (stereo not given)	·	·	2.8µM*	·	-95*	·
Nc1nc(SCC(=O)O)c2[nH]cnc2n1	·	i	·	-16%	·	·
O=C(Cc1c[nH]c2ccccc12)NNCc1ccc(N(CCCl)CCCl)cc1	1.6µM*	-11%	-7%	-28%	?	3.5µM*
COC(=O)c1c(C)nc(C)c2c(=O)oc3c(c12)CCCC3	13%	·	·	·	·	·
